Data on 9 molecules can be found in PubChem BioAssay.

Assay [1] is described as follows: HepG2 liver cancer cell viability effects, profiling panel, resazurin fluorescence, 24 h, PK04 Diversity Set (AID 1172). Particulars: higher = more signal.
The nature of assay [2]: basal S. cerevisiae growth modulation, no modifier, primary screen, OD600, strain BY4716, 24 h, basal condition (AID 1173). Particulars: OD600, 24 h, higher = more signal, called active from +8 up or from −8 down.
Assay [3] in a line: MM1S myeloma cell viability, profiling panel, resazurin fluorescence, basal, 24 h, PK04 Diversity Set (AID 1174). Particulars: higher = more signal, called active from +8 up or from −8 down. On the technique in general: Alamar Blue is a resazurin reagent that responds to reducing activity.
The target in assay [4] is Dihydroorotate dehydrogenase (quinone), mitochondrial (Plasmodium falciparum (isolate 3D7)) (UniProt Q08210). The assay can be described thus: PfDHODH enzyme inhibitors, primary screen, biochemical, C-terminal His tag, absorbance 600 nm (AID 1175).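 Note: recombinant parasite enzyme with a five histidine tag at its C terminus.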 Particulars: DCIP absorbance 600 nm, higher = more signal, called active from +8 up or from −8 down.
Sequence of Dihydroorotate dehydrogenase (quinone), mitochondrial (Plasmodium falciparum (isolate 3D7)) (Q08210 whole entry, looked up): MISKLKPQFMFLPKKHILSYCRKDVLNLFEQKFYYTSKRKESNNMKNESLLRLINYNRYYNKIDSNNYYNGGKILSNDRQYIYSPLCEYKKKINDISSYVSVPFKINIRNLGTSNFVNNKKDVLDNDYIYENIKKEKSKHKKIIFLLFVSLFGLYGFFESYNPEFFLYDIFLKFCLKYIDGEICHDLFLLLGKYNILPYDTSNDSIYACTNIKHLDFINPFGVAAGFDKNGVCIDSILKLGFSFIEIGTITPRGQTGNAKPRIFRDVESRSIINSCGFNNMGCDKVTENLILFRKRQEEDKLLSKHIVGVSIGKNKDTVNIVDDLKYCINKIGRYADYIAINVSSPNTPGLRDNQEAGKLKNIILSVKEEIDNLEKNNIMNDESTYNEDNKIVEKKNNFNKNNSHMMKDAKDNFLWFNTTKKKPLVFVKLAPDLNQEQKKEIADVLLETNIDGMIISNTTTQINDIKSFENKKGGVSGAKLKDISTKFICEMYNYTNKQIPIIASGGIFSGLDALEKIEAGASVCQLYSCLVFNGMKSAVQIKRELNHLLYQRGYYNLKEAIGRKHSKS
Assay [5] can be described thus: P. aeruginosa biofilm formation inhibitors, primary screen, strain PAO1, LB-PBS medium, absorbance 600 nm (AID 1176). Particulars: P. aeruginosa PAO1 growth/biofilm, A600, 12 h; higher = more signal.
A short description of assay [6]: S. cerevisiae RM11-1a growth modifiers, primary screen, strain RM11-1a, OD600, basal, 24 h (AID 1177).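 Note: cultures grown under basal conditions with no added stressor.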 To be noted: OD600, 24 h, higher = more signal, called active from +8 up or from −8 down.
The nature of assay [7]: E. coli acrAB mutant growth effects, primary screen, E. coli filamentation inducers, strain DRC39, OD650, 24 h (AID 1178).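 Note: growth measured as culture turbidity by optical density at 650 nm.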 To be noted: higher = more signal, called active from +8 up or from −8 down.
Assay [8] is described as follows: E. coli acrAB mutant growth effects, primary screen, E. coli filamentation inducers, strain DRC39, OD650, 48 h (AID 1179).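 Note: screen aims at cell division blockers that make cells filament.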 Particulars: E. coli DRC39 delta-acrAB growth, higher = more signal, called active from +8 up or from −8 down.
Assay [9] in a line: RPMI8226 myeloma cell viability, profiling panel, resazurin fluorescence, basal, 24 h, PK04 Diversity Set (AID 1180).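 Note: RPMI8826 multiple myeloma cell line at 5000 cells per well.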 Particulars: higher = more signal.
Assay [10] deals with E3 ubiquitin-protein ligase XIAP (Homo sapiens) (UniProt P98170). As to the kind of experiment: XIAP binders, primary screen, biophysical, small-molecule microarray, fluorescence 635 nm (AID 1181).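 Note: score merges 667 nm emission and signal to noise over triplicate slides.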 To be noted: small-molecule microarray binding, higher = more signal.
Sequence of E3 ubiquitin-protein ligase XIAP (Homo sapiens) (P98170 whole entry, looked up): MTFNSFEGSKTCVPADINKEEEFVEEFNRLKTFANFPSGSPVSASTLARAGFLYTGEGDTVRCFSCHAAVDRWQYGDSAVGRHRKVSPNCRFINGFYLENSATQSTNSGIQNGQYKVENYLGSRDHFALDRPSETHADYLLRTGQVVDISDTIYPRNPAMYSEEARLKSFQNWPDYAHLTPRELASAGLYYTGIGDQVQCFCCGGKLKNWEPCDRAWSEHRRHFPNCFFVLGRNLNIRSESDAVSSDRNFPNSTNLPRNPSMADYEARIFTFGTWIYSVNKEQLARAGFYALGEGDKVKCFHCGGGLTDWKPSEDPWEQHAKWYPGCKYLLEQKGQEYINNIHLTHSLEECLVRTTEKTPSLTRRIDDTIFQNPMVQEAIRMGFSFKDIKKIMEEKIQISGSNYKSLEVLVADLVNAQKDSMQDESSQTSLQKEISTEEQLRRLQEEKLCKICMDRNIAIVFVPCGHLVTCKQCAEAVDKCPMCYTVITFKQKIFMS
Assay [11] deals with XIP peptide (Xip251-270) binding. As to the kind of experiment: small-molecule binders of XIP peptide, primary screen, biochemical, small-molecule microarray, fluorescence 635/667 nm, 0.1 µg/mL protein (AID 1182). To be noted: fluorescent protein binding, 635 nm, higher = more signal, called active from +8 up or from −8 down.
For another assay, the system named is XIP peptide (Xip251-270). As to the kind of experiment: small-molecule binders of XIP peptide, primary screen, biochemical, small-molecule microarray, fluorescence 635/667 nm, 0.5 µg/mL protein (AID 1183). To be noted: small-molecule microarray binding, fluorescence 635 nm; higher = more signal.
Assay [12] is described as follows: Plasmodium falciparum growth inhibition, primary screen, strain 3D7, DAPI fluorescence, 100 nL (AID 1184).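 Note: parasites grown inside human red blood cells in medium with human serum.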 To be noted: P. falciparum 3D7 growth, 3 d, higher = more signal.
Assay [13] addresses Homeobox protein Hox-A13 (Mus musculus) (UniProt Q62424). As to the kind of experiment: inhibitors of HoxA13-DNA binding, primary screen, biochemical, fluorescence polarization, labeled oligonucleotide (AID 1185). To be noted: 15 min, higher = more signal, called active from +8 up or from −8 down. Background: Polarisation of emitted light reports the rotation of a fluorescent probe.

The nature of assay [14]: inhibitors of hydroxyurea-induced Chk1 phosphorylation, primary screen, imaging, HeLa, phospho-Chk1 antibody, percent positive cells (AID 1186). Particulars: hydroxyurea-induced phospho-Chk1 immunofluorescence imaging, higher = more signal.
Assay [15] can be described thus: inhibitors of hydroxyurea-induced Chk1 phosphorylation, primary screen, imaging, HeLa, phospho-Chk1 nuclear intensity (AID 1187). To be noted: hydroxyurea-induced phospho-Chk1 immunofluorescence imaging, higher = more signal.

The source made the active and inactive calls. Unless noted, the rule behind the calls is not given here.

Sequence of Homeobox protein Hox-A13 (Mus musculus) (Q62424 whole entry, looked up): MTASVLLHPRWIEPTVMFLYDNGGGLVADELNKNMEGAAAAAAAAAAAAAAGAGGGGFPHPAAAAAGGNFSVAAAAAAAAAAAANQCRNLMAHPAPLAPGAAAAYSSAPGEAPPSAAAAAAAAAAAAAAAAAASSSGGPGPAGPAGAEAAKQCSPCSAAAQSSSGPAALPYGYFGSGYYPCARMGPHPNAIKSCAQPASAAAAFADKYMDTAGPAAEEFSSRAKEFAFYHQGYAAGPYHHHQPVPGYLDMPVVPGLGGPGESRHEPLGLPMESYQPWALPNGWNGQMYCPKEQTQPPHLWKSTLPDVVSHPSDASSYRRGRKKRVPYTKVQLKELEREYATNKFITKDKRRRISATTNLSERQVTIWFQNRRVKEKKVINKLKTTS

Consider `C=CCC(OC(C)=O)[C@@H]1[C@@H](N(Cc2cccc3ccccc23)C(=O)c2ccc(-c3ccccc3)cc2)c2cc(OCCCO)ccc2N1C(=O)Cc1ccc2ccccc2c1` (some centres undefined), for which the z-score is 0.236 in assay [1]; 0.716 (inactive) in [2]; 0.331 (inactive) in assay [3]; 0.444 (inactive) in assay [5]; -0.368 (inactive) in assay [6]; -0.416 (inactive) in assay [7]. Moreover, the z-score in assay [8] is -0.236 (inactive); in assay [9] it was 0.193; in assay [12] it was 0.0788; in assay [13], -0.896 (inactive); in assay [14] it was 0.547 (inactive); in assay [15] it was 0.582 (inactive). The composite z-score is -0.0628 (inactive) in assay [4], -0.179 in assay [10], -0.419 (inactive) in [11] and -0.347 in the assay on XIP peptide (Xip251-270).
For the molecule `COCCOC(=O)N1C(=O)[C@@]2(c3cc(C#CCC(C(=O)OC)C(=O)OC)ccc31)[C@H](C(=O)Nc1nc3ccccc3s1)[C@H]1C(=O)O[C@H](c3ccccc3)[C@H](c3ccccc3)N1[C@@H]2c1ccc(OCCO)cc1`, the z-score in assay [1] is 0.318; in assay [2] it was 1.18 (inactive); in [3] it was 0.961 (inactive); in [5], 2.54 (inactive); in assay [6], 2.25 (inactive); in assay [7] it was -0.0125 (inactive). For the same molecule, the z-score is 0.972 (inactive) in assay [8]; -0.177 in [9]; -1.85 in [12]; 1.46 (inactive) in assay [13]; -0.0393 (inactive) in [14]; 0.611 (inactive) in [15]. Also, the composite z-score in assay [4] is -0.859 (inactive); in assay [10] it was 0.214; in [11], 1.7 (inactive); in the assay on XIP peptide (Xip251-270), 0.768.
On to `COC(=O)[C@@]1(Cc2ccc(F)cc2)[C@H]2c3cc(C(=O)N4CCCC4)n(CCc4ccccn4)c3C[C@H]2CN1C(=O)c1ccccc1`, for which the z-score in assay [1] is -0.386; in [2], 0.842 (inactive); in assay [3], -0.232 (inactive); in assay [5] it was 0.647 (inactive); in assay [6] it was 0.564 (inactive); in assay [7], -0.803 (inactive). Besides, the z-score in assay [8] is -0.588 (inactive); in assay [9], -0.102; in assay [12], -1.31; in assay [13], -4.83 (inactive); in [14], 0.227 (inactive); in assay [15] it was 0.247 (inactive). Further, the composite z-score in assay [4] is 0.224 (inactive); in assay [10], 0.0853; in assay [11] it was 0.405 (inactive); in the assay with XIP peptide (Xip251-270) it was -0.189.
As to `CC=CC(O)C1C=CC2C(=O)NC(=O)C2N1Nc1ccc(Cl)cc1Cl` (centres undefined), the z-score is -1.2 in assay [1]; -11.4 (active) in assay [2]; -1.53 (inactive) in [3]; 0.723 (inactive) in assay [5]; 1.52 (inactive) in assay [6]; -0.427 (inactive) in assay [7]. The z-score was -0.356 (inactive) in assay [8]; -1.68 in assay [9]; 0.179 in assay [12]; -3.78 (inactive) in assay [13]; 1.3 (inactive) in assay [14]; 1.22 (inactive) in assay [15]. In addition, the composite z-score in assay [4] is 0.733 (inactive); in assay [10] it was -0.113; in [11], -0.223 (inactive); in the assay with XIP peptide (Xip251-270), -0.186.
Take `O=C1c2ccccc2[C@@]2(Cc3ccccc3N(Cc3ccccc3)C2=O)[C@H](c2ccc(CO)cc2)N1Cc1ccccc1Cl`: the z-score in assay [1] was 0.645; in assay [2] it was 0.0388 (inactive); in [3] it was 0.685 (inactive); in assay [5], -0.425 (inactive); in assay [6], 0.0513 (inactive); in assay [7], 0.134 (inactive). Further, the z-score in assay [8] is 0.86 (inactive); in [9], 0.694; in assay [12], 0.689; in assay [13], -0.299 (inactive); in assay [14], -0.0672 (inactive); in assay [15], 0 (inactive). The composite z-score in assay [4] is -3.2 (inactive); in assay [10], 0.147; in assay [11], 0.0408 (inactive); in the assay with XIP peptide (Xip251-270), 0.311.
Take `COc1cc(CO)cc(I)c1O[C@H]1C=C(C(=O)NCCO)C[C@@H](NC2CCCCCC2)[C@@H]1O`: the z-score was 0.371 in [1]; -4.02 (inactive) in [2]; 0.115 (inactive) in assay [3]; -0.896 (inactive) in assay [5]; 0.77 (inactive) in assay [6]; 0.901 (inactive) in assay [7]. For the same molecule, the z-score in assay [8] was 0.12 (inactive); in [9], 0.215; in [12], -3.18; in assay [13], -7.19 (inactive); in assay [14], -0.75 (inactive); in [15], -1.01 (inactive). Besides, the composite z-score in assay [4] is 1.11 (inactive); in assay [10] it was -0.11; in assay [11], 0.509 (inactive); with XIP peptide (Xip251-270) it was 0.649.
As for `O=C(NCc1ccccc1)[C@@H]1c2ccccc2C(=O)N(Cc2ccc(OC(F)(F)F)cc2)[C@H]1c1ccc(CO)cc1`, the z-score was 0.299 in assay [1]; -0.103 (inactive) in [2]; 0.61 (inactive) in assay [3]; -0.109 (inactive) in assay [5]; -0.486 (inactive) in assay [6]; 0.822 (inactive) in [7]. In addition, the z-score in [8] was 0.387 (inactive); in assay [9], 1.5; in assay [12], -0.655; in assay [13] it was -2.53 (inactive); in [14] it was 0.0188 (inactive); in assay [15], 0.243 (inactive). For the same molecule, the composite z-score in [4] is -0.197 (inactive); in assay [10], 0.371; in [11], -0.304 (inactive); in the assay with XIP peptide (Xip251-270) it was 0.56.
`COC(=O)C(CC#Cc1ccc2c(c1)[C@]1(C(=O)N2)[C@H](C(=O)N2CCc3cc(OC)c(OC)cc3C2)[C@H]2C(=O)O[C@H](c3ccccc3)[C@H](c3ccccc3)N2[C@@H]1c1ccccc1OCCO)C(=O)OC`: the z-score in [1] is -0.553; in [2], 1.79 (inactive); in [3] it was -1.03 (inactive); in [5], 3.81 (inactive); in assay [6], 2.83 (inactive); in assay [7] it was 0.154 (inactive). In addition, the z-score was 0.618 (inactive) in assay [8]; -0.705 in [9]; -2.23 in [12]; 2.81 (inactive) in [13]; -0.0915 (inactive) in assay [14]; 0.0536 (inactive) in assay [15]. The composite z-score in assay [4] was -7.03 (inactive); in assay [10], -0.11; in [11], 0.254 (inactive); in the assay on XIP peptide (Xip251-270), 0.796.
With `O=C1NC(=O)C2C1C=CC(C(O)c1ccc(B(O)O)cc1)N2Nc1ccc(Cl)cc1Cl` (centres undefined), the z-score was -1.97 in assay [1]; -7.76 (inactive) in assay [2]; -1.19 (inactive) in assay [3]; 1.29 (inactive) in assay [5]; 1.48 (inactive) in assay [6]; 0.0436 (inactive) in [7]. Moreover, the z-score was -1.52 (inactive) in assay [8]; -1.78 in assay [9]; -0.195 in [12]; -4.45 (inactive) in [13]; 0.549 (inactive) in assay [14]; 0.367 (inactive) in [15]. Moreover, the composite z-score in assay [4] is -0.0575 (inactive); in assay [10] it was 0.0049; in [11], 0.185 (inactive); in the assay with XIP peptide (Xip251-270), -0.0187.
